Screening data as filed in PubChem.
Hits are enriched below; roughly 4.2% of the tested compounds scored in any of these assays.
NALP1 inh: inhibitors of NALP1 inflammasome in yeast; S. cerevisiae NALP1/ASC/caspase-1 growth, X-gal OD620, 72 h; inhibition, % at 10 µM; actives 0.61% (n = 280,000); AID 2071; in the data active = inhibition mostly above about 24%, no sharp cut-off; inactive = mostly below about 32%
tim10-1 inh: tim10-1 yeast growth inhibition; actives 2.2% (n = 330,000); S. cerevisiae tim10-1 ts strain growth, BacTiter-Glo, 24 h; inhibition, % at 20 µM;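 active = inhibition of at least 40%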;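 also: mutant grown at 25 °C; 0% = DMSO wells with yeast and 100% = wells holding no yeast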
NALP3 yeast inh: inhibitors of NALP3 inflammasome in yeast. actives 0.39% (n = 330,000). AID 2825. Yeast reconstituted NLRP3/ASC/caspase-1, beta-gal luminescence, 24 h. inhibition, % at 10 µM;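 active = inhibition of 50% or more; inactive = inhibition below 50%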;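 also: plate controls were induced DMSO wells for no effect and uninduced yeast grown without galactose for full effect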
TIM10 inh: inhibits growth of TIM10 yeast strain. actives 1.4% (n = 330,000). S. cerevisiae TIM10 strain growth, BacTiter-Glo luminescence, 24 h. inhibition, % at 10 µM;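 active = inhibition of 40% or more at the single tested concentration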;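 also: wild-type TIM10 isogenic control strain grown at permissive 25 °C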
V-ATPase pH: regulators of yeast V-ATPase proton transport; actives 0.37% (n = 350,000); response, % at 10 µM; S. cerevisiae, pHLuorin cytosolic pH fluorescence; in the data active = response mostly above about 7.3%, no sharp cut-off; inactive = mostly below about 5.4%; also: actives read high
tim23-1 inh: inhibits growth of tim23-1 mutant yeast; S. cerevisiae tim23-1 growth, BacTiter-Glo luminescence, 24 h; inhibition, % at 20 µM; actives 1.3% (n = 330,000); AID 463212;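 active = growth inhibition of the mutant yeast at or above 50%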;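 also: temperature-sensitive mutant grown at 25 °C; plate controls were DMSO-treated mutant yeast for no effect and medium wells lacking yeast for full effect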
tim23-1 conf: tim23-1 yeast growth inhibition, confirmed; shares compounds with tim23-1 inh; S. cerevisiae tim23-1 growth, BacTiter-Glo luminescence, 24 h; inhibition, % at 20 µM; actives 83% (n = 4,400);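 active = inhibition above about 39% in either of two replicate wells at 20 µM, limit read from the data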;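 also: temperature-sensitive tim23-1 mutant grown at 25 °C; 0% = DMSO wells with yeast and 100% = medium wells without yeast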
An asterisk follows results filed as active.

Results for O=C(c1cc(Br)c(Br)s1)N1CCc2ccccc2C1 ?
tim10-1 inh: 1.6; NALP3 yeast inh: 7.0; TIM10 inh: 27.3; V-ATPase pH: -0.6; tim23-1 inh: 51.6*; tim23-1 conf: 53.4*

How did O=C(NC(=S)NC(=O)c1ccccc1F)c1ccccc1F do in these assays?
NALP1 inh: 7.6; tim10-1 inh: 5.0; NALP3 yeast inh: 11.1; TIM10 inh: 24.7; V-ATPase pH: -1.8; tim23-1 inh: 54.1*; tim23-1 conf: 48.4*

How did CCOC(=O)c1sc(NC(=O)c2cccs2)cc1C do in these assays?
NALP1 inh: 8.2; tim10-1 inh: 21.2; NALP3 yeast inh: 25.0; TIM10 inh: 34.2; V-ATPase pH: -2.7; tim23-1 inh: 55.4*; tim23-1 conf: 77.8*

How did Brc1ccc(C2=Nc3cccc4cccc(c34)N2)o1 do in these assays?
NALP1 inh: 29.3; tim10-1 inh: 24.9; NALP3 yeast inh: 14.2; TIM10 inh: 15.0; V-ATPase pH: -0.4; tim23-1 inh: 13.4

How did Cc1ccc(-c2csc(NC(=O)c3ccccc3Cl)c2C(=O)O)cc1 do in these assays?
NALP1 inh: -14.2; tim10-1 inh: 18.8; NALP3 yeast inh: 22.3; TIM10 inh: 16.3; V-ATPase pH: -4.0; tim23-1 inh: 63.8*; tim23-1 conf: -23.9

What do the screens show for `C/C=C(/C)C(=O)O[C@@H]([C@H](O)c1cc2ccc(=O)oc2cc1OC)C(C)(C)O[C@@H]1O[C@H](CO)[C@@H](O)[C@H](O)[C@H]1O`?
tim10-1 inh: -1.5; NALP3 yeast inh: -3.3; TIM10 inh: 1.1; V-ATPase pH: 4.4; tim23-1 inh: -4.3

Results for CN(CC(=O)Nc1ccc(Cl)c(Cl)c1)CC(=O)Nc1ccc2c(c1)OCO2 ?
tim10-1 inh: 2.8; NALP3 yeast inh: 21.8; TIM10 inh: 17.8; V-ATPase pH: 3.0; tim23-1 inh: 0.8

Results for CCCCC(=O)NC(c1ccccc1Cl)c1ccc2cccnc2c1O (configuration not stated) ?
NALP1 inh: -37.7; tim10-1 inh: -1.6; NALP3 yeast inh: 18.2; TIM10 inh: -47.4; V-ATPase pH: -1.8; tim23-1 inh: 53.5*; tim23-1 conf: 49.3*

What do the screens show for `COc1ccccc1CNC(=O)COC(=O)/C=C/c1ccc(OC(F)F)c(OC)c1`?
tim10-1 inh: 5.4; NALP3 yeast inh: 16.7; TIM10 inh: -8.4; V-ATPase pH: 3.4; tim23-1 inh: 18.2

What do the screens show for `CC1=C(C(=O)N2CCOCC2)CC(CC(=O)NCc2cccs2)C(=O)N1CCC1=CCCCC1` (configuration not stated)?
V-ATPase pH: -0.8

Results for COc1ccc(OCC(=O)NNC(=O)c2cc3ccccc3o2)cc1 ?
NALP1 inh: 26.2; tim10-1 inh: 13.5; NALP3 yeast inh: 7.6; TIM10 inh: -18.5; V-ATPase pH: 0.8; tim23-1 inh: -10.5

What do the screens show for `Cc1[nH][nH]c(=O)c1C(c1ccc(-c2ccc(Cl)c(Cl)c2)o1)c1c(C)[nH][nH]c1=O`?
NALP1 inh: 94.3; tim10-1 inh: 35.3; NALP3 yeast inh: 10.9; TIM10 inh: -3.6; V-ATPase pH: -3.9; tim23-1 inh: 75.2*; tim23-1 conf: 46.3*

How did COc1ccc(NC(=O)CN(C)C(=O)c2ccc(S(=O)(=O)Nc3ccccc3C)cc2)cc1 do in these assays?
tim10-1 inh: -3.6; NALP3 yeast inh: 16.4; TIM10 inh: -7.3; V-ATPase pH: -5.0; tim23-1 inh: 1.0

What do the screens show for `S=c1[nH]nc(COc2ccccc2)n1/N=C/c1cccc(Cl)c1Cl`?
NALP1 inh: 10.6; tim10-1 inh: 31.6; NALP3 yeast inh: 24.7; TIM10 inh: 39.0; V-ATPase pH: 1.1; tim23-1 inh: 61.2*; tim23-1 conf: 44.4*

How did CCOc1ccc2oc(C(=O)Nc3ccc4c(c3)OCO4)c(C)c2c1 do in these assays?
NALP1 inh: 21.8; tim10-1 inh: -5.8; NALP3 yeast inh: 32.8; TIM10 inh: 11.9; V-ATPase pH: -0.3; tim23-1 inh: 95.3*; tim23-1 conf: 17.2

How did C=CCS/C(N)=N\N=C\c1cc(Br)cc([N+](=O)[O-])c1O do in these assays?
NALP1 inh: 13.4; tim10-1 inh: 10.9; NALP3 yeast inh: 30.7; TIM10 inh: 17.0; V-ATPase pH: -1.1; tim23-1 inh: 54.6*; tim23-1 conf: 44.2*

Results for Cc1cc2ncn(/N=C/c3cc(Br)ccc3O)c2cc1C ?
NALP1 inh: -5.4; tim10-1 inh: 11.7; NALP3 yeast inh: 20.8; TIM10 inh: 11.3; tim23-1 inh: -3.1

What do the screens show for `CC1CCCCC12NC(=O)N(CC(=O)NCc1ccc3c(c1)OCO3)C2=O` (configuration not stated)?
NALP1 inh: 22.4; tim10-1 inh: 6.3; NALP3 yeast inh: 2.7; TIM10 inh: 4.4; V-ATPase pH: -0.2; tim23-1 inh: 15.6

What do the screens show for `O=C(NCc1ccc(Cl)cc1)C1CCN(c2nnc(N3CCCC3=O)s2)CC1`?
NALP1 inh: 1.5; tim10-1 inh: 3.3; NALP3 yeast inh: 15.4; TIM10 inh: -4.4; V-ATPase pH: -1.7; tim23-1 inh: 9.2

What do the screens show for `COc1cccc(Nc2nc(-c3sc(C)nc3C)cs2)c1`?
NALP1 inh: 13.1; tim10-1 inh: 15.1; NALP3 yeast inh: 25.4; TIM10 inh: 29.8; V-ATPase pH: 0.2; tim23-1 inh: 55.0*; tim23-1 conf: 45.8*

What do the screens show for `C=CCN(CC=C)C(=O)C1CCN(Cc2ccc(OCc3ccccc3)cc2)CC1`?
NALP1 inh: 23.2; tim10-1 inh: -11.6; NALP3 yeast inh: 43.1; TIM10 inh: -1.6; V-ATPase pH: 1.9; tim23-1 inh: -19.8

What do the screens show for `CC1(c2ccccc2)CC(C)(C)N2C(=O)C(=O)c3cccc1c32` (configuration not stated)?
NALP1 inh: 15.5; tim10-1 inh: 38.4; NALP3 yeast inh: 2.9; TIM10 inh: -4.3; V-ATPase pH: 0.1; tim23-1 inh: 60.9*; tim23-1 conf: 56.5*

How did CCN1CCN(CCC(=O)Nc2cccc(OC)c2)CC1 do in these assays?
NALP1 inh: -6.1; tim10-1 inh: -0.3; NALP3 yeast inh: -6.4; TIM10 inh: -1.5; V-ATPase pH: -1.8; tim23-1 inh: 8.1

Results for COC(=O)n1c(=S)oc2cc(Cl)ccc21 ?
NALP1 inh: -3.2; tim10-1 inh: 22.9; NALP3 yeast inh: 10.9; TIM10 inh: 15.5; tim23-1 inh: 77.6*; tim23-1 conf: 78.8*

Results for Brc1ccc(OCc2nnnn2-c2ccccc2)cc1 ?
NALP1 inh: -0.3; tim10-1 inh: -7.6; NALP3 yeast inh: -28.9; TIM10 inh: 7.7; V-ATPase pH: -1.5; tim23-1 inh: 51.8*; tim23-1 conf: 38.8*

Results for CCn1cnc2cc(NCc3ccc(Br)cc3)ccc21 ?
NALP1 inh: 10.1; tim10-1 inh: 19.0; NALP3 yeast inh: 43.2; TIM10 inh: 20.1; tim23-1 inh: 53.4*; tim23-1 conf: 66.2*

What do the screens show for `Cc1[nH]c(-c2ccc(F)cc2)cc1C(=O)N1CCN(c2cccc(Cl)c2)CC1`?
NALP1 inh: 2.7; tim10-1 inh: 36.2; NALP3 yeast inh: 7.4; TIM10 inh: 36.2; V-ATPase pH: -0.3; tim23-1 inh: 54.1*; tim23-1 conf: -5.8
